SMN2 splice enh: SMN2 splice variant enhancement | HEK293 SMN2-luciferase splicing reporter, luminescence, 30-36 h | Potency, µM (highest dose often 46.1 µM), inactives show at the top dose activity change, positive = activation, hits mostly activators | actives 2.8% (n = 210,000) | AID 1458; also: % of control where 0% means no effect; nearly all actives have a fitted effect of over 55% in size
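HEK293 cells carry an SMN2 minigene-luciferase reporter in which exon 7 inclusion puts luciferase in frame. Cells were seeded at 2000 cells/well, attached for 10-12 hours, then exposed to compounds for 30-36 hours at 37C before ONE-Glo luminescence.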
FLuc modulator: firefly luciferase modulation, counter-screen for miR-21 project | purified FLuc, Km substrates, luminescence inhibition | Potency, µM (titrated, usually from 57.5 µM), without a hit: at the highest dose activity change, negative = inhibition, usual class: inhibitors | actives 6.9% (n = 360,000) | AID 588342;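 also: plate controls were vehicle for no effect and reference inhibitor for full effect; nearly all actives have a fitted effect of over 55% in size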
Target sequence (P08659 whole entry, looked up): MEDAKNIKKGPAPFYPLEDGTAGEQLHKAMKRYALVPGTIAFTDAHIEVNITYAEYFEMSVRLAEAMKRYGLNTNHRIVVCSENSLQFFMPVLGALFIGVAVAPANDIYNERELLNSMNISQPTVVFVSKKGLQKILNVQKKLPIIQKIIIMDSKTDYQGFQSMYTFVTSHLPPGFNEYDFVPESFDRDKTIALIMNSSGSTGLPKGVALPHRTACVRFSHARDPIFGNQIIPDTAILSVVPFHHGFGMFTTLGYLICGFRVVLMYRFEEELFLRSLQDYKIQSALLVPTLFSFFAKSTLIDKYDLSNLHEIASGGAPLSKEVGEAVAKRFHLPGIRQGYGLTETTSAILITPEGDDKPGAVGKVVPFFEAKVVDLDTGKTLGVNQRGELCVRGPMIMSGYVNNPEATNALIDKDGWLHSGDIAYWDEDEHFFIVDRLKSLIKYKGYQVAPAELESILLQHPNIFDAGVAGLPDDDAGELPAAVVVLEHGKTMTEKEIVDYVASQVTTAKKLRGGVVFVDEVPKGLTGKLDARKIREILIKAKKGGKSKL
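Purified P. pyralis luciferase, 10 nM final, with Km-level 10 uM D-luciferin and 10 uM ATP in 50 mM Tris acetate pH 7.5, 10 mM Mg acetate, 0.01% Tween-20, 0.05% BSA; 6-point qHTS titration about 60 µM downward; luminescence read.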
NPC1 promoter act: activates the NPC1 promoter; Huh7 NPC1 promoter luciferase reporter, 24 h; Potency, µM (titrated, usually from 9.22 µM), without a hit: top-dose activation, actives largely listed as activators; actives 2.4% (n = 320,000); AID 485313; also: % of control where 0% means no effect; nearly all actives have a fitted effect of over 60% in size
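Cells: Huh7 expressing luciferase under the NPC1 promoter, 1500/well. Seeded 2 h, compound added, incubated 24 h at 37 °C. Luciferase reagent, 10 min ambient, then luminescence.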
Rab9 prom act: activates the Rab9 promoter | Huh7 Rab9 promoter-luciferase reporter, luminescence, 24 h | AID 485297 | Potency, µM (series often up to 9.22 µM), without a hit: at the highest dose activation, negative = inhibition, actives largely listed as activators | actives 2.8% (n = 320,000); also: % of control where 0% means no effect; nearly all actives have a fitted effect of over 60% in size
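Measured in stably transfected Huh7 cells bearing a Rab9 promoter–luciferase construct: 24 h compound treatment at 37 °C, followed by luminescence detection.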
ELG1 DNA repair: inhibitors of ELG1-dependent DNA repair in HEK293T cells | HEK293T ELG1-luciferase reporter, luminescence, 16 h; DNA damage induced by 5-fluorouridine | Potency, µM (top dose mostly 46.1 µM), inactives show top-dose activity change, negative = inhibition, usual class: inhibitors | actives 2.3% (n = 330,000); also: % is scaled to controls: 0 for no effect and ±100 for the full control effect; nearly all actives have a fitted effect of over 55% in size
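In this reporter screen, reduction of luminescence relative to DMSO vehicle indicated activity. Compounds and 5-fluorouridine were added together to 2,000 cells per well, incubated for 16 hr at 37 °C, then developed with ONE-Glo.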
ELG1 genotoxic: induces genotoxicity in HEK293T cells with luciferase-tagged ELG1; HEK293T ELG1-luciferase reporter, luminescence, 16 h; Potency, µM (titrated, usually from 46 µM), for the others: at the top dose activity change, positive = activation, hits mostly activators; actives 1.3% (n = 330,000); also: % of control where 0% means no effect; nearly all actives have a fitted effect of over 60% in size
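DMSO vehicle served as control against compound-treated ELG1-luciferase HEK293T cells; exposure lasted 16 hr at 37 °C and 5% CO2, followed by ONE-Glo luminescence detection after 30 min.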
* hit, by the source's call; ? = inconclusive; / = no result shown. Compounds with a hit are over-represented: about 9.4% of the library has one in this group of screens. Calls follow the shape of the dose curve; as a rule, active = well fitted curve in the direction sought with a large enough effect; inconclusive = small, poorly fitted or top-dose-only effect, or another doubt; inactive = no such curve, though single readings can be large; an effect the other way counts as inactive or inconclusive. Potency is read from the fitted curve at half-maximal effect.

SMILES	SMN2 splice enh	FLuc modulator	NPC1 promoter act	Rab9 prom act	ELG1 DNA repair	ELG1 genotoxic
CCN(CC)S(=O)(=O)c1nnc(NC(=O)COc2ccc(Cl)cc2)s1	/	2.4µM*	/	/	/	/
COc1ccccc1Nc1ncc(-c2cccs2)s1	22µM*	2.7µM*	?	2.8µM*	?	?
O=C(NCCc1ccc(Cl)cc1)c1ccc(Br)s1	/	?	4µM*	4.5µM*	?	?
N#CC1=C(S)N(c2ccccc2)C(c2cccs2)NC1=O (configuration not stated)	24%	6%	6%	2%	2%	-3%
Cc1ccc(-c2cc3nc(-c4ccc(Br)cc4)cc(N)n3n2)cc1	-12%	-19%	-1%	-2%	-1%	0%
Cc1ccc(N/N=C(\C#N)C(=N)N2CCCCCC2)cc1	2.2µM*	2.7µM*	0.5µM*	0.79µM*	?	1.8µM*
O=C(Nc1ccc2nc(SCC(=O)N3CCOCC3)sc2c1)c1ccc(Br)cc1	/	11µM*	/	/	/	/
COc1ccc(N=Nc2c(N)n[nH]c2N)cc1	/	?	29%	?	?	11%
c1ccc(-c2nnc(-c3ccccc3)o2)cc1	13µM*	5.4µM*	1.6µM*	1.4µM*	?	?
CCCC(=O)Nc1nc(-c2ccc(Cl)s2)cs1	-13%	?	?	?	0%	4%
Cc1[nH]c2c(ccc3cccnc32)c1C	/	24µM*	11%	18%	15µM*	5%
CCc1ccc2c(c1)c(=O)c(C(=O)c1ccc(C)cc1)cn2CC(=O)Nc1ccc2c(c1)OCCO2	10%	0%	/	/	/	/
CN(C)c1nc(N)c(C(=O)Nc2cccnc2)nc1Cl	11µM*	/	/	/	/	/
COc1ccccc1NC(=O)CSc1nnc(NC(=O)Nc2ccc(C)cc2)s1	/	2.1µM*	/	/	/	/
Cc1cccc(N2CCN(C(=O)CCCn3c(=O)c4cccn4c4cccnc43)CC2)c1C	/	1%	0%	0%	16µM*	-18%
COc1ccccc1-c1nnc(C2CCN(C(=O)c3cccc(C)c3)CC2)o1	7%	0%	/	/	/	/
Cc1ccc(CNC(=O)CN(c2cc(C)cc(C)c2)S(=O)(=O)c2c(C)noc2C)cc1	16%	0%	/	/	/	/
O=C(N/N=C/c1cc2c(cc1[N+](=O)[O-])OCO2)c1ccc2c(c1)OCO2	/	?	3%	5%	15%	0%
N#Cc1ccc(CSc2nc3c(c(=O)[nH]2)CCCC3)cc1	/	1%	/	/	/	/
CCOc1ccccc1C(=O)Nc1cc2c(cc1N1CCOCC1)n(C)c(=O)n2C	7%	-5%	/	/	/	/
Nc1c(C(=O)Nc2ccc(Cl)cc2F)sc2nc(-c3cccs3)ccc12	-7%	-11%	/	/	/	/
COc1ccc(OC)c(CNC(=O)c2cc3ccc4cccnc4c3[nH]2)c1	/	-20%	/	/	/	/
COc1ccc(C(=O)/C=C2\Sc3ccccc3N2C)cc1	7.9µM*	1.2µM*	0.71µM*	0.89µM*	?	1.6µM*
O=C(CCCn1ccc2cc(S(=O)(=O)N3CCCC3)ccc21)NCc1ccc(Cl)cc1	/	-18%	/	/	/	/
COc1ccccc1N1CCN(/N=C\c2ccc(C)o2)CC1	11µM*	21µM*	3.5µM*	3.2µM*	?	?
COc1ccc(OC)c(C(=O)c2c(C)oc3cc([N+](=O)[O-])c(O)c([N+](=O)[O-])c23)c1	/	21µM*	1%	4%	0%	3%
COc1cccc(/C=N/NC(=O)CN(C)S(=O)(=O)c2ccccc2)c1OC	/	21µM*	19%	19%	?	8%
COc1ccc(NC(=O)Nc2ccc(Br)cn2)cc1	?	-17%	3.5µM*	2.8µM*	?	18%
COc1cccc(NC(=O)COc2ccccc2C(N)=O)c1	4µM*	2.4µM*	2.8µM*	2µM*	?	7.9µM*
